Bfl-1 A1 inh = caspase 3/7 activation in MEF A1-2A-BIM cells, primary screen, A1 inhibitor project, cell-based, luminescence, HTS | Caspase-Glo 3/7 luminescence, 3 h; percent of clofoctol response, vehicle zero | caspase activation, % (concentration not given with the values) | 330,000 compounds, 0.066% hits | AID 2462, 2010;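 active means over half of replicate activation scores above 10%, or exactly half above 10 with the replicate mean above 10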
AI-2 QS modul = Vibrio harveyi AI-2 quorum sensing modulators, primary screen, JMH597 strain, luminescence/OD600 ratio. 300,000 compounds, 0.4% hits. Vibrio harveyi JMH597 AI-2 luminescence/OD600 ratio, 9 h; stronger effect = lower value; strain lacks LuxN and CqsS sensors; 0 = neutral-control median. activity change, % at 7.5 µM; in the data active means activity change below about -75%, passing the limit was not always enough;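 further: luminescence divided by OD600 gain over 9 h not by final OD600 alone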
aDG glyco up = activators of alpha-DG glycosylation, primary screen, uHTS, Pro5-aDG cells, AlphaScreen | alpha-DG glycosylation AlphaScreen (IIH6); 0% Pro5, 100% B10-LARGE cell signal | activation, % at 10 µM | 360,000 compounds, 0.22% hits | AID 624168, 2012;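 active means activation of at least 8% versus controls, or a plate z-score of at least 8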;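 further: Pro5 are CHO cells carrying HIG-tagged alpha-DG that lacks glycosylation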
SUMO Mot1 rescue = yeast Mot1-301 growth rescue at high temperature, primary screen, SUMOylation pathway inhibitor project, S. cerevisiae, ATP luminescence, 38.5C. S. cerevisiae Mot1-301 growth rescue; percent above DMSO median, 100 means doubled. growth rescue, % at 18.8 µM. 320,000 compounds, 1% hits;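 active means every valid replicate shows activation above 250% relative to neutral control wells; inactive means the rest, any valid replicate at or below 250%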
ARNT TACC3 PPI = disruptors of ARNT/TACC3 protein interaction, primary screen, biochemical, AlphaScreen, single concentration; Transforming acidic coiled-coil-containing protein 3 (Homo sapiens), Q9Y6A5; inhibition, % at 9.99 µM; AID 623870, 2012; 390,000 compounds, 0.66% hits; AlphaScreen His-ARNT PAS-B/GST-TACC3 binding, luminescence; TACC3 fragment carries E629A point mutation;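 active means mean inhibition of replicates at least 50% and at least half of replicates each reaching 50%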
aDG glyco conf = alpha-DG glycosylation enhancers, retest, confirmation, single concentration, Pro5-aDG cells. shares compounds with aDG glyco up. IIH6 AlphaLISA; scaled to LARGE-overexpressing B10 cells as 100%. activation, % at 10 µM (by protocol). 600 compounds, 17% hits. AID 651671, 2012;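 active means activation of at least 7% in one or more replicates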;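 further: cells exposed to compound for two days before detection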
Numbers stand for hits; 0 = inactive; - = no result given. Sampled rows, rich in hits. Any-hit rate of the full collection: about 1.8%.

SMILES	Bfl-1 A1 inh	AI-2 QS modul	aDG glyco up	SUMO Mot1 rescue	ARNT TACC3 PPI	aDG glyco conf
O=c1cc(-c2cccs2)oc2ccc(Cl)cc12	-	0	0	0	0	-
COc1ccc(Cc2nc(-c3ccc(NC(=O)c4cccnc4)cc3)no2)cc1	0	0	7.5	0	0	6.7
C[C@H]1CN([C@@H](C)CO)S(=O)(=O)c2ccc(Br)cc2O[C@H]1CN(C)C(=O)CN(C)C	-	-	10	-	0	0
O=C(C[C@@H]1C=C[C@H](NC(=O)c2cccc(F)c2)[C@@H](CO)O1)Nc1nccs1	-	-	-	-	0	-
COc1ccc(C2C3=C(CC(C)(C)CC3=O)Nc3cc4c(cc32)OCO4)cc1 (stereo not given)	0	0	0	0	0	-
COc1cc([N+](=O)[O-])ccc1NC(=O)NCC1CCN(Cc2ccc(Cl)cc2)CC1	0	0	3.3	0	0	0
COc1ccc(C(C)=O)cc1COC(=O)CNC(=O)C1CCCCC1	0	-	9.1	0	0	0
Cc1cccc(N2CCN(C(=O)CSCc3c(C)noc3C)CC2)c1C	0	0	6.8	0	0	0
Cc1ccc(OCCCCn2ccnc2C)c(C)c1	0	0	3.0	0	0	0
CC(C)n1cc(CN2CCCC(C(=O)Nc3cccc(-c4cc5ccccc5[nH]4)c3)C2)cn1 (stereo not given)	0	0	8.8	0	-	5.3
Clc1ccc(CNCCCSc2ncccn2)cc1Cl	0	0	2.4	0	0	0
CC1CCCN(CCCNC(=O)c2nn(C)c3c2CSc2ccccc2-3)C1 (stereo not given)	0	0	6.3	0	0	9.0
CC1CC(C)(C)NC(=S)N1CCC(=O)N1CCc2ccccc21 (stereo not given)	0	0	0	0	0	-
COc1ccc(CN2CCOCC2)cc1	0	0	0	0	0	-
Cc1cccc(N=C2NC(=O)CS2)c1	0	0	6.4	0	0	0
CCCCNC(=O)CNC(=S)N(Cc1ccccc1F)C1CCCCC1	0	0	0	0	0	-
O=C(NNc1ccnc2cc(Cl)ccc12)C1CCCCC1	0	0	10	0	0	0
C[C@H](CO)N1C[C@H](C)[C@@H](CN(C)S(=O)(=O)c2ccccc2)OCCCC[C@H](C)Oc2ccc(NC(=O)CCC(F)(F)F)cc2C1=O	-	-	3.4	-	0	0
Cc1ccc(S(=O)(=O)N(C)C)cc1NC(=O)C1CCCCN1S(=O)(=O)c1ccccc1 (stereo not given)	0	-	2.9	0	-	0
C=C1N(c2ccc(Cl)cc2)C(=O)OC1(C)C	0	0	0	0	0	-
CCCOc1ncnc2c1[nH]c1ccccc12	0	0	0	0	0	-
Nc1nc(Cl)cc(N2CCC(c3cc(-c4ccc(Cl)cc4Cl)n[nH]3)CC2)n1	0	0	11	0	0	0
O=C(O)CN1C(=O)NC2(CCOc3ccccc32)C1=O (stereo not given)	0	0	0	0	0	-
Cn1nccc1C(=O)Nc1cc(Cl)ccc1Cl	0	0	2.7	0	-	0
CNc1nc(-c2c[nH]c3ccccc23)cs1	0	0	11	0	0	7.9
SMILES	Bfl-1 A1 inh	AI-2 QS modul	aDG glyco up	SUMO Mot1 rescue	ARNT TACC3 PPI	aDG glyco conf
C[C@H]1CN([C@@H](C)CO)S(=O)(=O)c2ccc(C3=CCCC3)cc2O[C@@H]1CN(C)Cc1ccccn1	-	-	-	-	0	-
C[C@H]1CN([C@@H](C)CO)C(=O)Cc2cc(NC(=O)CCC(F)(F)F)ccc2O[C@H]1CN(C)Cc1ccc(-c2ccccc2)cc1	0	-	5.7	0	0	0
CN(CC(=O)Nc1ccccc1C(=O)NC1CC1)Cc1ccco1	0	-	4.2	0	-	0
Cc1ccc(S(=O)(=O)N2CCC[C@H]2C(=O)Nc2ccccc2Cl)cc1	0	-	0	0	0	-
COc1ccccc1Cc1c(-c2ccc(C#N)cc2)nc2c3ccccc3ccn12	-	-	8.9	-	-	0
C[C@@H]1CCCCO[C@@H](CN(C)Cc2ccc3c(c2)OCO3)[C@H](C)CN([C@@H](C)CO)C(=O)c2cc(NC(=O)C3CCCCC3)ccc2O1	-	-	-	-	0	-
O=C(CCN1C(=O)c2ccccc2C1=O)NCc1ccc(Cl)cc1	0	0	2.7	0	0	0
O=C(NCc1ccc(F)cc1)C1CC(=O)N(C2CCCCC2)C1 (stereo not given)	0	0	0	0	0	-
CCCCc1c(-c2ccc(OC)c(OC)c2)ncn1CCc1ccccc1OC	-	-	14	-	-	0
COc1cc(/C=C(/C(=O)c2cccs2)c2nc3ccccc3[nH]2)cc(OC)c1O	0	0	0	0	0	-
O=C(CSc1nnc(CNC(=O)c2c(F)cccc2Cl)o1)c1ccccc1	0	0	0	0	0	-
Nc1nc(-c2ccccn2)nc(N)c1Cc1c(F)cccc1Cl	0	0	8.0	0	-	0
COc1ccc(C(=O)Nc2ccccc2C)cc1S(=O)(=O)N1CCOCC1	0	0	0	0	0	-
COc1ccc([N+](=O)[O-])cc1NC(=O)CCCOc1ccccc1	0	0	0	0	0	-
CS(=O)(=O)N1CCN(c2nc3ccccc3s2)CC1	0	0	0	0	0	-
COc1ccc(-c2noc(CCC(=O)NCc3cccnc3)n2)cc1	0	0	0	0	0	-
Cc1nc2sccn2c(=O)c1S(=O)(=O)NCc1ccccc1Cl	0	0	10	0	0	0
COc1cc(NS(=O)(=O)c2ccc3c(c2)NC(=O)CO3)cc(OC)c1	0	0	0	0	0	-
Cc1cccc2c1-c1sc(C(=O)N3CCCCC3)cc1CO2	0	0	0	0	0	-
COC(=O)[C@]12CCCCC=C1N(Cc1cccc3ccccc13)C(=O)[C@H](CC(=O)NCCC(C)C)C2	-	-	5.6	-	-	0
COC(=O)C1=C(C)NC(=S)NC1c1ccc(OC(=O)c2ccco2)cc1 (stereo not given)	0	0	5.3	-	0	0
O=C(COc1ccc2c3c(c(=O)oc2c1)CCCC3)NCc1cccnc1	0	0	7.0	0	0	0
Nc1nc(-c2c[nH]c3ccccc23)cs1	0	0	9.1	0	0	0
CCOc1ccccc1N1CCN(C(=O)c2ccccc2OCc2c(C)noc2C)CC1	0	-	0	0	0	-
Cc1cc(C)c(C)c(OCc2nc(-c3cccnc3)no2)c1	0	0	0	0	0	-

Screening data from PubChem BioAssay.
